CBX7 inh = inhibitors of human CBX7 binding to H3K27me3 peptide | AlphaScreen His6-CBX7 / biotin-H3K27me3 peptide binding; active compounds read low | O95931 | 66,000 compounds, 1.1% hits | AID 1224903 | normalised signal (fraction of DMSO) (no concentration beside the values); in the data active = normalised signal below about 0.5
Target sequence (O95931 whole entry, looked up): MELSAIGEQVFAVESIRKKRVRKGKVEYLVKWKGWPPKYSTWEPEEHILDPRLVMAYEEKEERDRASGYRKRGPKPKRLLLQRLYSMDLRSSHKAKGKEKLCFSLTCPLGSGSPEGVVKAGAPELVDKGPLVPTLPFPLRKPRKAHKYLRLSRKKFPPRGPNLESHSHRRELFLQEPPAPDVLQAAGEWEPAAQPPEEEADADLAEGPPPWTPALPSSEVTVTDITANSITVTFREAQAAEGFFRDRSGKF
Numbers without * were called inactive; ! = repeats disagree. This is one part of a sample in which hits are shown more often than they occur.

SMILES | CBX7 inh
COc1ccccc1-c1c(C)nn2c(NCc3ccccn3)cc(C)nc12 | 0.39*
CN(C1CCCCC1)S(=O)(=O)c1ccc(C(=O)Nc2nnc(C3CC3)o2)cc1 | 0.0285*
O=C(O)c1ccc(-c2nc(-c3ccc(C(=O)c4ccc(F)cc4)cc3)c(-c3ccc(F)cc3)[nH]2)cc1 | 0.711
CCc1ccc(NC(=O)CSc2nccn2-c2cccc(Cl)c2)cc1 | 0.431*
CC1CCCN(S(=O)(=O)c2ccc3[nH]c(=O)cc(C(=O)NCc4ccc5c(c4)OCO5)c3c2)C1 (centres undefined) | 1.11
O=C(Nc1nc(-c2ccncc2)cs1)c1cccc(Oc2ccccc2)c1 | 0.915
O=C(CSc1nc2ccccc2o1)Nc1ccccc1F | 1.03
CC1=C(c2ccccc2)C(NC(=O)CN2CCCCCC2)=Nc2ccccc2N1 | 0.936
COc1ccc(Oc2cc([N+](=O)[O-])cc3c2C(=O)Nc2cc(Cl)ccc2O3)cc1 | 0.418*
C=CCN(CC=C)S(=O)(=O)c1ccc(C(=O)Nc2nnc(CC)o2)cc1 | 0.064*
CC(C)n1cnc2cc(NCc3cccc4ccccc34)ccc21 | 0.253*
COc1cccc(-c2nnc(NC(=O)c3ccc(F)cc3)s2)c1 | 0.965
Clc1ccc2nc(-c3ccc(N4CCOCC4)cc3)c(Nc3ccc4c(c3)OCCO4)n2c1 | 1.14
COc1ccc(-c2csc(Nc3ccccc3OC)n2)cc1 | 0.93
CC1CC(C)CN(S(=O)(=O)c2ccc3c(c2)N(CC(=O)N2CCCC2)C(=O)CO3)C1 (centres undefined) | 1.01
CCOc1ccc(Nc2nc(-c3c(C)nc4ncccn34)cs2)cc1 | 0.882
COCc1nnc(NC(=O)c2ccc(S(=O)(=O)N3CCCCC3C)cc2)o1 (centres undefined) | 0.736
O=C(CSc1nccn1-c1ccc(F)cc1)Nc1cccc(Cl)c1 | 0.667
Cc1ccnc(NC(=O)C2CC(=O)N(c3ccc(Cl)cc3)C2)c1 (centres undefined) | 0.988
O=C1Nc2cc(Cl)ccc2Oc2cc([N+](=O)[O-])cc(Oc3ccccc3)c21 | 0.642
COc1ccc(NC(=O)c2cnn3cccnc23)cc1 | 1.05
Cc1cc(S(=O)(=O)n2c(/C=C/c3cccc(Br)c3)nc3ccccc32)ccc1F | 1.42
CCOC(=O)c1cnc2ccc(OC)cc2c1NCCCN1CCOCC1 | 0.976
CCOc1cccc(CNc2ccc3[nH]c(=O)[nH]c3c2)c1OCc1ccc(Cl)cc1 | 0.445*
O=C(O)c1ccc(Nc2nc(-c3ccncc3)cs2)cc1 | 0.912
SMILES | CBX7 inh
COc1ccc(N2CCN(C(c3cccs3)C(C)NS(=O)(=O)c3ccc(F)cc3)CC2)cc1 (centres undefined) | 0.489*
CC1C2c3ccccc3C(c3ccccc32)C1C(=O)Nc1ccc(Cl)c(Cl)c1 (centres undefined) | 1.06
Cc1ccccc1OCC(=O)NCCc1nc2ccccc2[nH]1 | 1.02
COCCCNC(=O)c1nc(-c2ccc(C)cc2)oc1C | 1.03
CCOC(=O)c1cnc2ccc(OCC)cc2c1Nc1ccc(C)c(C)c1 | 1.21
CCN1CCN(c2oc(-c3ccccc3)nc2C#N)CC1 | 0.972
CCC(C)NC(=O)CN1C(=O)CC(C)(C)Sc2ccccc21 (centres undefined) | 0.991
Cc1onc(-c2ccccc2)c1C(=O)Nc1ccc(N=Nc2ccccc2)cc1 | 0.666
O=C(Nc1nnc(-c2ccccc2Cl)o1)c1ccc(S(=O)(=O)N2CCOCC2)cc1 | 0.0522*
N#Cc1nc(-c2ccccc2)oc1N1CCOCC1 | 0.873
O=C(O)c1ccc(Nc2nc(-c3ccccc3)cs2)cc1 | 0.862
Cc1ccc2oc(-c3cccc(NC(=O)c4ccccc4Cl)c3)nc2c1 | 0.919
CC1CCN(S(=O)(=O)c2ccc3c(c2)N(CC(=O)NCCN2CCCC2)C(=O)CS3)CC1 | 1.05
Cc1ccc(S(=O)(=O)Nc2ccc(-c3csc(Nc4cccc(C(F)(F)F)c4)n3)cc2)cc1 | 0.783
CCN(Cc1ccccc1)S(=O)(=O)c1ccc(C(=O)Nc2nnc(-c3cccc(OC)c3)o2)cc1 | 0.955
COc1ccc(-c2nnc(NC(=O)c3ccc(S(=O)(=O)N4CCC(C)CC4)cc3)o2)c(OC)c1 | 0.915
COCCCNC(=O)c1cc(Sc2ccc(Cl)cc2)nc2ccccc12 | 1.02
CCOC(=O)c1cnc2c(Cl)cccc2c1Nc1ccc(C)c(C)c1 | 0.96
COC(=O)Cc1nc(N2CCN(c3ccccc3OC)CC2)c2c(C)c(C)sc2n1 | 0.929
COc1ccccc1C(=O)Nc1nc2ccccc2n1CCOc1ccccc1 | 0.836
COc1cccc(-c2nc(-c3cc(OC)c(OC)c(OC)c3)[nH]c2-c2cccc(OC)c2)c1 | 0.985
COc1ccc(CNC(=O)c2cc(C(C)C)on2)cc1 | 0.823
Cc1ccc2oc(-c3cccc(NC(=O)c4ncn[nH]4)c3)nc2c1 | 0.0761*
CCc1nnc(NC(=O)c2ccc(S(=O)(=O)N(CCC#N)CCC#N)cc2)o1 | 0.056*
CCC(C)NC(=O)C1CCN(C(=O)c2cc3sccc3n2C)CC1 (centres undefined) | 0.955
SMILES | CBX7 inh
Cc1ccc(CNS(=O)(=O)c2ccc3c(c2)CCC(=O)N3)cc1 | 0.97
Cn1c2ccccc2c2c(C(=O)NCCCN3CCc4ccccc4C3)cn(C3CCCC3)c(=O)c21 | 0.885
CCCCC(=O)Nc1cccc(-c2csc(-c3ccccc3)n2)c1 | 1.1
Cc1ccc(Nc2c(-c3ccccc3)nc3ccc(C)cn23)cc1 | 1.24
CCOC(=O)N1CCc2c(sc(NCc3ccc(OC)cc3)c2C(=O)Nc2cc(OC)ccc2OC)C1 | 0.763
CSc1cccc(Nc2cc(C(=O)NCCC(C)C)c3ccccc3n2)c1 | 1.19
CC1CN(S(=O)(=O)c2ccc(C(=O)Nc3nnc(-c4ccccc4Cl)o3)cc2)CC(C)O1 (centres undefined) | 0.0411*
CCc1nnc(NC(=O)c2ccc(S(=O)(=O)N3CC(C)OC(C)C3)cc2)o1 (centres undefined) | 0.669
COCc1nnc(NC(=O)c2ccc(S(=O)(=O)N3CCCCCC3)cc2)o1 | 0.0663*
CCCN(CCC)S(=O)(=O)c1ccc(C(=O)Nc2nnc(-c3cccs3)o2)cc1 | 0.931
CCCCN(CC)S(=O)(=O)c1ccc(C(=O)Nc2nnc(C)o2)cc1 | 0.0241*
CCc1ccccc1NC(=O)CCCN1C(=O)c2cccnc2C1=O | 0.679
COc1ccccc1Nc1nc(-c2ccc(C)cc2)nc2ccccc12 | 1.41
O=C(Nc1ccc(S(=O)(=O)Nc2nccs2)cc1)c1ccccc1Br | 1.04
Fc1ccc(-c2[nH]c(-c3c[nH]c4ccc(Br)cc34)nc2-c2ccccc2)cc1 | 0.455*
Cc1ccc(-c2cc3c(n2-c2ccccc2)CC(C)(C)CC3=O)cc1 | 0.946
CCCCN(CC)S(=O)(=O)c1ccc(C(=O)Nc2nnc(CC)o2)cc1 | 0.0788*
COC(=O)c1ccc(C(=O)NCCc2c(C)[nH]c3ccc(OC)cc23)cc1 | 0.945
Cc1ccc(-n2nc(C)c3c(C)c(CCC(=O)NCc4cccnc4)c(C)nc32)cc1 | 0.845
O=C1c2ccccc2C(=O)N1c1cccc(-c2csc(Nc3ccc(Oc4ccccc4)cc3)n2)c1 | 0.736
COc1ccc(OC)c(S(=O)(=O)NCCc2c(C)[nH]c3ccc(OC)cc23)c1 | 0.562
CCOC(=O)c1cnc2ccc(OCC)cc2c1N1CCN(c2ccccc2)CC1 | 0.736
O=C(CCCN1C(=O)c2cccnc2C1=O)Nc1ccc(Cl)c(C(F)(F)F)c1 | 0.719
COc1cc(OC)cc(-c2nnc(NC(=O)c3ccc(S(=O)(=O)N(C)C)cc3)o2)c1 | 0.727
CCn1c(=O)c(C(=O)NC(C)c2ccccc2)c(O)c2ccccc21 (centres undefined) | 1.4
CCC1CCCCN1S(=O)(=O)c1ccc(C(=O)Nc2nnc(-c3ccccc3Cl)o2)cc1 (centres undefined) | 0.0546*
Cc1ccc2nc(-c3ccccn3)c(Nc3ccccc3C)n2c1 | 0.00675*
NC(=O)COc1ccc(Nc2nnc(-c3ccc(Cl)cc3)c3ccccc23)cc1 | 0.909
Clc1ccc(-c2csc(Nc3ccc(Oc4ccccc4)cc3)n2)cc1 | 0.54

Bioassay records deposited in PubChem by Bradner/Qi Labs at DFCI.
